Shown are actives, neighbours in structure and some others; about 6.1% of the full set was active somewhere.
Bst PK mod = modulators of Bacillus stearothermophilus pyruvate kinase. hit rate 1.2% among 51,000. purified pyruvate kinase, luminescence ATP production; ribose 5-phosphate activator present at AC10. Potency, µM. AID 361; in the data active means potency below about 11 µM; inconclusive means mostly about 12 µM to 25 µM;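 the screen sought inhibitors and activators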;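 further: scaled between full activation by ribose 5 phosphate and full inhibition by luteolin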
Hsp90 Hop PPI = changes Hsp90-Hop TPR2A binding signal, up or down. hit rate 0.44% among 71,000. AlphaScreen TPR2A-His6 binding biotin-Hsp90 C-terminal peptide. AID 595. Potency, µM (series often up to 57 µM), inactives show at the top dose activity change, negative = inhibition; active means well fitted curve in either direction with a large enough effect; inconclusive means small, poorly fitted or top-dose-only effect, or another doubt
ALOX15 inhib = inhibitors of human 15-lipoxygenase (ALOX15). hit rate 1.4% among 74,000. P16050. purified 15hLO-1, xylenol orange hydroperoxide absorbance. Potency, µM (doses to about 57.1 µM), inactives show top-dose activity change, negative = inhibition, most hits filed as inhibitors; further: nearly all actives have a fitted effect of over 55% in size
Target sequence (P16050 whole entry, looked up): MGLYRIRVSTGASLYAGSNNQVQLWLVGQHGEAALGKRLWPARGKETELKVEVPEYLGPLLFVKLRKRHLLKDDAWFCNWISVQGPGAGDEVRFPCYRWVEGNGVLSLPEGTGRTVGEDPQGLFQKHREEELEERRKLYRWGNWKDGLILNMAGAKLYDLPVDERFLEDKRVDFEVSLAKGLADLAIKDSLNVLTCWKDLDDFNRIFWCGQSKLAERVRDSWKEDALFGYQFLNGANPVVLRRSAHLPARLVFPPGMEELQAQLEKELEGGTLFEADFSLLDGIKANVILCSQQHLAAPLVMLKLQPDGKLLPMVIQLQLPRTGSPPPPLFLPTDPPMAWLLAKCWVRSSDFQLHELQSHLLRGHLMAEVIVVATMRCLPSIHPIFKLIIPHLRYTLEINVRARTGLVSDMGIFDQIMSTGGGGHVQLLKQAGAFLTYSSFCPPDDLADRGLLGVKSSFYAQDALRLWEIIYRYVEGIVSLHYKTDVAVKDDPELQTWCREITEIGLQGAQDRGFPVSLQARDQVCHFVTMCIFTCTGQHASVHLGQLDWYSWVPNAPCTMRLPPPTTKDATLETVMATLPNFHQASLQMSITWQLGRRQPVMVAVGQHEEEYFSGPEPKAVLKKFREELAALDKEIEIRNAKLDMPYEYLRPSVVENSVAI
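Purified human 15hLO-1 (40 nM) in 25 mM Hepes pH 7.5, 0.01% Triton X-100, preincubated 15 min RT with compound, then 50 uM arachidonic acid for 6 min. Hydroperoxide read by ferrous/xylenol orange, 30 min; 573/405 nm absorbance ratio gave progress.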
Tau filament bind = tau filament binding; AID 596; Potency, µM (titrated, usually from 57.1 µM), for the others: at the highest dose activity change, negative = inhibition; hit rate 2% among 71,000; P10636; recombinant tau filaments, thioflavin S fluorescence, 15 h; filaments grown with octadecylsulfate alongside compound;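 further: actives lower thioflavin S fluorescence by blocking filaments or displacing dye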
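Thioflavine S fluorescence (ex 450, em 510 nm) reports filaments formed from 1 uM human tau plus 30 uM ODS over 15 h at 37 C (10 mM HEPES pH 7.4, 100 mM NaCl, 5 mM DTT); compounds displacing dye or blocking filaments lower signal.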
ERK AVP block = blocks ERK signaling stimulated by vasopressin; Potency, µM (top dose mostly 57.5 µM), for inactives: at the highest dose activity, negative = inhibition, actives largely listed as inhibitors; AID 995; HEK293-V1b, vasopressin-stimulated pERK AlphaScreen; hit rate 0.99% among 72,000; further: nearly all actives have a fitted effect of over 55% in size
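Phosphorylated ERK1/2 detected via AlphaScreen bead proximity in lysates of V1b-expressing HEK293 cells given 25 nM vasopressin for 5 min after 30 min compound exposure (37 °C). AC50 from Hill equation; basal DMSO 0%, vasopressin 100%.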
FLuc inh = firefly luciferase inhibition; P08659; purified firefly luciferase, luminescence, 8 min; Potency, µM (doses to about 57.1 µM), without a hit: at the highest dose activity change, negative = inhibition, hits mostly inhibitors; hit rate 2.2% among 72,000; further: nearly all actives have a fitted effect of over 40% in size
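Compounds were tested as concentration series (qHTS) against purified P. pyralis luciferase with luciferin and 10 uM ATP in 50 mM imidazole pH 7.2, 50 mM KCl, 7 mM MgCl2, 0.01% Tween 20, 0.05% BSA. Luminescence was read after 8 min at ambient temperature.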
The depositor's hits bear a star; i = inactive; u = inconclusive; x = no result shown; ! = a repeat was not active; [ ] = dose if it differs, or a comment. Unless noted, the call rests on the fitted dose curve; in most records, active means well fitted curve in the direction sought with a large enough effect; inconclusive means small, poorly fitted or top-dose-only effect, or another doubt; inactive means no such curve, though single readings can be large; an effect the other way counts as inactive or inconclusive. Unless noted, on the % scale 0 is the no-effect control and ±100 the full control effect; potency means the concentration at half of the fitted maximal effect.

SMILES	Bst PK mod	Hsp90 Hop PPI	ALOX15 inhib	Tau filament bind	ERK AVP block	FLuc inh
CN(C)CCCN1c2ccccc2Sc2cnccc21	x	-3%[11 µM]	24%[11.4 µM]	-24%[11.4 µM]	-4%[11.5 µM]	2%[11.4 µM]
COc1ccc(-n2nc3cc(C)c(NC(=O)c4cccnc4)cc3n2)cc1	9.6*	1%	5%	172%	-1%	2.5µM*
CCOc1ccccc1NC(=O)c1ccccc1-c1nc(-c2ccccc2OC)no1	x	0%	-8%	31%	-6%	25µM*
C=Cc1ccc(C=C)cc1	x	-5%	-16%	13%	0%	x
COc1cccc(-c2cc(C(=O)NC3CCCC3)no2)c1	i	1%	5%	0%	16%	16µM*
Cc1cccc(CNc2ccnc(-c3cccc(NS(C)(=O)=O)c3)n2)c1	x	u	-12%	10%	13µM*	-1%[2.29 µM]
O=C(c1cnccn1)N1CCC2(CCCN(c3ccc(-c4ccccc4)cc3)C2)CC1	x	-28%	u	-26%	u	1%[11.4 µM]
CCC(C)n1c(-c2cccs2)nc2nc3ccccc3nc21 (stereo not given)	>57	11%	-12%	13µM*	-1%	-3%
Cc1ccsc1C1NC(=O)c2c(sc3c2CCCC3)N1 (stereo not given)	i	x	x	x	x	-15%[25.5 µM]
CCC(=O)c1ccc(N2CCN(C(=O)COc3ccc(F)cc3)CC2)c(F)c1	x	-3%[11 µM]	3%[11.4 µM]	29%[11.4 µM]	3.2µM*	-1%
Cc1csc(NC(=O)c2ccccc2O)n1	x	-5%	-22%	-3%	13%	25µM*
CCOC(=O)c1sc(Nc2nc3c(OC)cccc3s2)nc1C	x	14%	1%	38%	-2%	16µM*
CCOc1ccccc1O[C@@H](c1ccccc1)[C@@H]1CNCCO1	x	u	-5%[25.6 µM]	32µM*	35%	0%
COc1cc(-c2[o+]c3cc(O)cc(O)c3cc2O)cc(O)c1O	x	-27%[11 µM]	-14%[11.4 µM]	-8%[11.4 µM]	-1%[11.5 µM]	1%[11.4 µM]
COc1cc(O)cc(/C=C/c2ccccc2)c1	x	x	-22%	x	-12%	x
O=C(Nc1ccc(F)c(F)c1)c1ccc(F)c(S(=O)(=O)N2CCOCC2)c1	>57	1%	4%	-5%	-3%	0%
COc1ccc(-n2c(C)c(C(C)=O)c(C(C)=O)c2C)cc1OC	x	-23%	-13%	-28%	32µM*	-2%
O=C1[C@H]2O[C@@H]2[C@@H](O)[C@H]2[C@H]1CCn1c(=O)n(Cc3cc4c(cc3Cl)OCO4)c(=O)n12	x	x	4%[11.4 µM]	x	32%[11.5 µM]	1%[11.4 µM]
COc1ccc(Oc2ncc3nc(-c4ccccc4)c(=O)n(Cc4cccs4)c3n2)cc1	x	0%	3%	u	21%	0%[11.4 µM]
COC(=O)[C@@]1(Cc2ccccc2)[C@H]2c3cc(C(=O)N(C)C)n(CCF)c3C[C@H]2CN1C(=O)c1ccccc1	x	-3%	x	18%	23%	x
CCn1c2ccccc2c2cc(N)ccc21	x	-26%	-17%	3.2µM*	u	-8%
Cc1cc(C)c2c(=O)n(CC(=O)N3CCC(Cc4ccccc4)CC3)sc2n1	x	3%	u	-20%	-14%	-27%
CN(C)c1ncc2nc(-c3ccc(F)cc3)c(=O)n(CCC#N)c2n1	x	-3%	-3%	179%	-6%	0%[11.4 µM]
COC(=O)c1ccc2c(c1)NC(=O)C1CCCN21 (stereo not given)	x	-8%[2.3 µM]	7.9µM*	-21%	-26%	-13%
CC(C)Cn1c(N)c(C(=O)CSc2ccc3c(c2)OCCO3)c(=O)n(C)c1=O	>57	u	-13%	458%	2µM*	0%
CC(C)COc1ccc(-c2nnc(-c3ccco3)o2)cc1	9.5*	9%	-23%	27%	13%	16µM*
CCc1cc2cc(C(=O)Nc3ccccc3F)sc2s1	>57	0%	-14%	152%	-13%	5µM*
NC(=O)c1c(NC(=O)c2cccs2)sc2c1CCCCCC2	x	11%	u	i	u	7.9µM*
COC(=O)c1ccc(-c2nc3ccc(C)cc3o2)cc1	3.3*	1%	-2%	5%	6%	u
